# Experimental data: ChEMBL document CHEMBL1961873, “Compounds: GSK PKIS; Assays: Nanosyn kinase panel” (2012)
# “And” between values parts separate entries of the source, which are not always exact repeats. Equal entries are not always repeated.
# How the values were obtained:
# [1] = target: Tyrosine-protein kinase SYK (Homo sapiens) (UniProt P43405); details: at 1 µM
# [2] = target: T1, Tyrosine-protein kinase Tec (Homo sapiens) (UniProt P42680); details: at 0.1 µM
# T1 sequence (whole entry): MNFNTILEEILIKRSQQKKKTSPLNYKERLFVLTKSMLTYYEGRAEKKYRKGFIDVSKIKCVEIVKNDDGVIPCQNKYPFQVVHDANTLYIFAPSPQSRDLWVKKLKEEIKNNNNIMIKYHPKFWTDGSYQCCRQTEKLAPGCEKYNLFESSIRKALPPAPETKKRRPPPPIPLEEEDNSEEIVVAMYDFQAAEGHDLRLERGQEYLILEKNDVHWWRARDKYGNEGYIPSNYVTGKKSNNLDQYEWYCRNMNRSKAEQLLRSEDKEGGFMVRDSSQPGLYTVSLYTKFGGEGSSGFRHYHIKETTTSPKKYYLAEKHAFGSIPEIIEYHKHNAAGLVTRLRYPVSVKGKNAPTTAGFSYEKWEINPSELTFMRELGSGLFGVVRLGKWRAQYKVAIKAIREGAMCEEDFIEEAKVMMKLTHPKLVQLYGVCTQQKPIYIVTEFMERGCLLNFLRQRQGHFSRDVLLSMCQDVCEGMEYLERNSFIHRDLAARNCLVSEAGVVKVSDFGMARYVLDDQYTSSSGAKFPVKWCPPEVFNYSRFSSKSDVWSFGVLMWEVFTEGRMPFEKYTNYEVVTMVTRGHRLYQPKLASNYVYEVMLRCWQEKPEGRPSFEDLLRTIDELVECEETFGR
# [3] = target: T1, Tyrosine-protein kinase Tec (Homo sapiens); details: at 1 µM
# [4] = target: Angiopoietin-1 receptor (Homo sapiens) (UniProt Q02763); details: at 0.1 µM
# Sequence of Angiopoietin-1 receptor (Homo sapiens) (Q02763 whole entry): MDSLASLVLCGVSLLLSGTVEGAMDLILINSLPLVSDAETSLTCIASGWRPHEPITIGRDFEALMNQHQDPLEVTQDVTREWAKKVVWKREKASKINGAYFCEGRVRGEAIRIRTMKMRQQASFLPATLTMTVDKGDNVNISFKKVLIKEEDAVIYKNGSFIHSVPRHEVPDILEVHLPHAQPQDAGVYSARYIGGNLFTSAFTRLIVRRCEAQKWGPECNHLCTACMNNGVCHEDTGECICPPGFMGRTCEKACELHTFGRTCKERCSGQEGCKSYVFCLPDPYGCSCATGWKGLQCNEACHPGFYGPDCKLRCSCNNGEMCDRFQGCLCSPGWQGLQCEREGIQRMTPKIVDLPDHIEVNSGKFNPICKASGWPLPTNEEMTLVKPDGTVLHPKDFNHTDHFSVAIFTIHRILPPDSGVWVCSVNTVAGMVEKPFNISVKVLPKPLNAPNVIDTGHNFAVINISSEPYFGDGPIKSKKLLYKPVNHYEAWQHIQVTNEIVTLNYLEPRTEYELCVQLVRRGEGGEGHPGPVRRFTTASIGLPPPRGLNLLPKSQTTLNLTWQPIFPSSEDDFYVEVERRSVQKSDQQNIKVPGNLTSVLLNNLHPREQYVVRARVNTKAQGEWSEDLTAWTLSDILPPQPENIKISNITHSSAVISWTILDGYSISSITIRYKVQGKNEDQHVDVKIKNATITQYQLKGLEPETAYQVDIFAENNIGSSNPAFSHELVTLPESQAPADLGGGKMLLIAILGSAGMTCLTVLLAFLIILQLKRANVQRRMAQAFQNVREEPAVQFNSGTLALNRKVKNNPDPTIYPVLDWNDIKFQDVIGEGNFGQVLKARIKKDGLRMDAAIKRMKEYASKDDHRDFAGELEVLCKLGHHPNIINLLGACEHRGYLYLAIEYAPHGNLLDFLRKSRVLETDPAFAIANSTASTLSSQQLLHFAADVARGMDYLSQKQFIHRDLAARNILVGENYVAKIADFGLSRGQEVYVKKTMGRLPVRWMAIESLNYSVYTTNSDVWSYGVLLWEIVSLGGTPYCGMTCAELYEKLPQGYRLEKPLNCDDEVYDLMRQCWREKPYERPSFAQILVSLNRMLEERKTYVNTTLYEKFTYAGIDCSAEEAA
# [5] = target: Angiopoietin-1 receptor (Homo sapiens) (UniProt Q02763); details: at 1 µM
# [6] = target: T2, Non-receptor tyrosine-protein kinase TNK1 (Homo sapiens) (UniProt Q13470); details: at 0.1 µM
# T2 sequence (whole entry): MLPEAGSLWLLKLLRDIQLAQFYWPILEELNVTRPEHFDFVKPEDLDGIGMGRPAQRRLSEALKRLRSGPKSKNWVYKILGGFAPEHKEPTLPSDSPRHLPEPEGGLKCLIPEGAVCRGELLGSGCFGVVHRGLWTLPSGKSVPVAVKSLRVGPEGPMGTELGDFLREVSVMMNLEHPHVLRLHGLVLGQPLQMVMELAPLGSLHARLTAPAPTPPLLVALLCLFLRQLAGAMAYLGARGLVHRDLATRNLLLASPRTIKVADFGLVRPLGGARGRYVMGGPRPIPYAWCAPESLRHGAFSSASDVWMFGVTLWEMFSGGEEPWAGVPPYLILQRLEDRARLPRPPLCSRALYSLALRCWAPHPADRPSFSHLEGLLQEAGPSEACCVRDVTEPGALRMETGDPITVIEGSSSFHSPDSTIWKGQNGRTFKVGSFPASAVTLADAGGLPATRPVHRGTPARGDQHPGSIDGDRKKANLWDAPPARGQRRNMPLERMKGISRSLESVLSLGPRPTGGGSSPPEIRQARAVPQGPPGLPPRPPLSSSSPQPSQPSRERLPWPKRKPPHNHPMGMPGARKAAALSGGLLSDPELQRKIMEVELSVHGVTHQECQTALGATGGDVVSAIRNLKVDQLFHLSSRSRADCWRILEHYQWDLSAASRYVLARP
# [7] = target: T2, Non-receptor tyrosine-protein kinase TNK1 (Homo sapiens); details: at 1 µM
# [8] = target: Activated CDC42 kinase 1 (Homo sapiens) (UniProt Q07912); details: at 0.1 µM
# [9] = target: Activated CDC42 kinase 1 (Homo sapiens) (UniProt Q07912); details: at 1 µM
# [10] = target: High affinity nerve growth factor receptor (Homo sapiens) (UniProt P04629); details: at 0.1 µM
# Sequence of High affinity nerve growth factor receptor (Homo sapiens) (P04629 33-796 limits assumed): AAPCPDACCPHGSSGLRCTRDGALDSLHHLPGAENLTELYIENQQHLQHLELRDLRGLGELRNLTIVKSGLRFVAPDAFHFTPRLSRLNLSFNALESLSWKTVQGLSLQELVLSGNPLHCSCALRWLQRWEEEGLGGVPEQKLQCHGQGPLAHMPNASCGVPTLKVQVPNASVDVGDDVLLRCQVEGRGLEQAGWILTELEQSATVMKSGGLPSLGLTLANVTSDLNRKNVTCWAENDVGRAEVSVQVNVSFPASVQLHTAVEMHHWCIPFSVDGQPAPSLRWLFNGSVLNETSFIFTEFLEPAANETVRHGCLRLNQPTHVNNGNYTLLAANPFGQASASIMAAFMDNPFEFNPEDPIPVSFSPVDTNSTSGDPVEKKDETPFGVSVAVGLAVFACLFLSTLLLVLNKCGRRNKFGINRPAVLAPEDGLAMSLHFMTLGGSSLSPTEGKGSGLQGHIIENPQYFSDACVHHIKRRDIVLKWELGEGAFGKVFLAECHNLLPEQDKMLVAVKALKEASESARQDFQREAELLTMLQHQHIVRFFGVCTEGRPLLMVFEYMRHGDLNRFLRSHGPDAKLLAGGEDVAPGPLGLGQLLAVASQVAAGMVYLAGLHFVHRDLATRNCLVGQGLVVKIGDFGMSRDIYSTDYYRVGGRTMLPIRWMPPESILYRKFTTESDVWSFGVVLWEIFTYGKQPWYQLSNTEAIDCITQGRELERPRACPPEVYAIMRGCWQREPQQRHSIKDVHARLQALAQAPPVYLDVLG
# [11] = target: High affinity nerve growth factor receptor (Homo sapiens) (UniProt P04629); details: at 1 µM
# [12] = target: BDNF/NT-3 growth factors receptor (Homo sapiens) (UniProt Q16620); details: at 0.1 µM
# Sequence of BDNF/NT-3 growth factors receptor (Homo sapiens) (Q16620 32-822 limits assumed): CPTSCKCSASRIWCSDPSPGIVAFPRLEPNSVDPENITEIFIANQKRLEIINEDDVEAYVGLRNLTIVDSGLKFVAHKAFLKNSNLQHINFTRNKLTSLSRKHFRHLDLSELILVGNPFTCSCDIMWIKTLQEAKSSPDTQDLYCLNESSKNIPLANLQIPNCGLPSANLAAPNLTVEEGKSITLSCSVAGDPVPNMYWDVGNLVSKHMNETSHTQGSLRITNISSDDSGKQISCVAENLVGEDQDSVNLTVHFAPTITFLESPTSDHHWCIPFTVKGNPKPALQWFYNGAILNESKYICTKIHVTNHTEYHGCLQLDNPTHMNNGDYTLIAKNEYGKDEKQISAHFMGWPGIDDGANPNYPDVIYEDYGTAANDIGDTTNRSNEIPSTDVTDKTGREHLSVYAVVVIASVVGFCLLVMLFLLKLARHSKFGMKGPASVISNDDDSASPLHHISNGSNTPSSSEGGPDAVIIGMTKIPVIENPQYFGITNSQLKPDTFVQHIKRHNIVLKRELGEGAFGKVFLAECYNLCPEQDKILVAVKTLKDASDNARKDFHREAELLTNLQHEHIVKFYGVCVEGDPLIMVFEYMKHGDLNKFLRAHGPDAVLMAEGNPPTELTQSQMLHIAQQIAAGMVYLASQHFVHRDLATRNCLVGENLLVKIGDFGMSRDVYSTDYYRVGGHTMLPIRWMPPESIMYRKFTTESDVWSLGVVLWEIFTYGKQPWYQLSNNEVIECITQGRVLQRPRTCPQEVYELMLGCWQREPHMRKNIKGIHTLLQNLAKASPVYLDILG
# [13] = target: BDNF/NT-3 growth factors receptor (Homo sapiens) (UniProt Q16620); details: at 1 µM
# [14] = target: NT-3 growth factor receptor (Homo sapiens) (UniProt Q16288); details: at 0.1 µM
# Sequence of NT-3 growth factor receptor (Homo sapiens) (Q16288 32-839 limits assumed): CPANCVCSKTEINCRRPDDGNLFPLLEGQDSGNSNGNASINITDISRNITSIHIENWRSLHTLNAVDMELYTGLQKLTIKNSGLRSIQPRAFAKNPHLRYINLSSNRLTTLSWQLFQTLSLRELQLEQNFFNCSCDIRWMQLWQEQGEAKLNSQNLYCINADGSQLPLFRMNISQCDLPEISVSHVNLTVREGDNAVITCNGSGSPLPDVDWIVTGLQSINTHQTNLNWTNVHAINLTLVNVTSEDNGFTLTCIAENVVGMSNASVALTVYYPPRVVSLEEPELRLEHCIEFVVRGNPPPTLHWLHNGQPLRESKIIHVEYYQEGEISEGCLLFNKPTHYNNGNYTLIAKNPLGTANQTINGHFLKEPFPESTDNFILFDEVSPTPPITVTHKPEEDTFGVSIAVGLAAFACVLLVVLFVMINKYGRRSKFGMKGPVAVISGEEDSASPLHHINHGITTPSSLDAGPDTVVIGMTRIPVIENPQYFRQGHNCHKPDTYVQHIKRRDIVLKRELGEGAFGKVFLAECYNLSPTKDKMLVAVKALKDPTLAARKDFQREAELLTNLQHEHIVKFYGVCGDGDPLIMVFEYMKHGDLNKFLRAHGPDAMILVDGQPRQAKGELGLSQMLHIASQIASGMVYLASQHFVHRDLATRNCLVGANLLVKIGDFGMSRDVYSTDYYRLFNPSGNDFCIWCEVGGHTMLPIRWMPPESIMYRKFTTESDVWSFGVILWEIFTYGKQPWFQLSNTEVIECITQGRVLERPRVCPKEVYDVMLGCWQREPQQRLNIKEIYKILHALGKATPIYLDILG
# [15] = target: NT-3 growth factor receptor (Homo sapiens) (UniProt Q16288); details: at 1 µM
# [16] = target: T3, Tyrosine-protein kinase TXK (Homo sapiens) (UniProt P42681); details: at 0.1 µM
# T3 sequence (whole entry): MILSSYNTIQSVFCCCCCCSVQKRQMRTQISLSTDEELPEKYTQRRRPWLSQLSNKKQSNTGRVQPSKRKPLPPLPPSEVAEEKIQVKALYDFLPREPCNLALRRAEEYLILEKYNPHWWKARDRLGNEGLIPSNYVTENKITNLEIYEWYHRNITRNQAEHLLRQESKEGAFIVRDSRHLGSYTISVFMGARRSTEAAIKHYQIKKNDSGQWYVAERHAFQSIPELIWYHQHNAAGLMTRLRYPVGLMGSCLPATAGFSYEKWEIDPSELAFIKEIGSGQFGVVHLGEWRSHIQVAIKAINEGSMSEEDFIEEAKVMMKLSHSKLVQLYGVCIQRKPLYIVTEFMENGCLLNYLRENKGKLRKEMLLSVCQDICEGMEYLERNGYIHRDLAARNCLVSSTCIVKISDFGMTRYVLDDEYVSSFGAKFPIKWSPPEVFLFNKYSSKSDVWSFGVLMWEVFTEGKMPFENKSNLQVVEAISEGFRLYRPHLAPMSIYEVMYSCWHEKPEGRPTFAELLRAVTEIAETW
# [17] = target: T3, Tyrosine-protein kinase TXK (Homo sapiens); details: at 1 µM
# [18] = target: Non-receptor tyrosine-protein kinase TYK2 (Homo sapiens) (UniProt P29597); details: at 0.1 µM;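 further: each value is a mean of the inhibition readings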
# Sequence of Non-receptor tyrosine-protein kinase TYK2 (Homo sapiens) (P29597 whole entry): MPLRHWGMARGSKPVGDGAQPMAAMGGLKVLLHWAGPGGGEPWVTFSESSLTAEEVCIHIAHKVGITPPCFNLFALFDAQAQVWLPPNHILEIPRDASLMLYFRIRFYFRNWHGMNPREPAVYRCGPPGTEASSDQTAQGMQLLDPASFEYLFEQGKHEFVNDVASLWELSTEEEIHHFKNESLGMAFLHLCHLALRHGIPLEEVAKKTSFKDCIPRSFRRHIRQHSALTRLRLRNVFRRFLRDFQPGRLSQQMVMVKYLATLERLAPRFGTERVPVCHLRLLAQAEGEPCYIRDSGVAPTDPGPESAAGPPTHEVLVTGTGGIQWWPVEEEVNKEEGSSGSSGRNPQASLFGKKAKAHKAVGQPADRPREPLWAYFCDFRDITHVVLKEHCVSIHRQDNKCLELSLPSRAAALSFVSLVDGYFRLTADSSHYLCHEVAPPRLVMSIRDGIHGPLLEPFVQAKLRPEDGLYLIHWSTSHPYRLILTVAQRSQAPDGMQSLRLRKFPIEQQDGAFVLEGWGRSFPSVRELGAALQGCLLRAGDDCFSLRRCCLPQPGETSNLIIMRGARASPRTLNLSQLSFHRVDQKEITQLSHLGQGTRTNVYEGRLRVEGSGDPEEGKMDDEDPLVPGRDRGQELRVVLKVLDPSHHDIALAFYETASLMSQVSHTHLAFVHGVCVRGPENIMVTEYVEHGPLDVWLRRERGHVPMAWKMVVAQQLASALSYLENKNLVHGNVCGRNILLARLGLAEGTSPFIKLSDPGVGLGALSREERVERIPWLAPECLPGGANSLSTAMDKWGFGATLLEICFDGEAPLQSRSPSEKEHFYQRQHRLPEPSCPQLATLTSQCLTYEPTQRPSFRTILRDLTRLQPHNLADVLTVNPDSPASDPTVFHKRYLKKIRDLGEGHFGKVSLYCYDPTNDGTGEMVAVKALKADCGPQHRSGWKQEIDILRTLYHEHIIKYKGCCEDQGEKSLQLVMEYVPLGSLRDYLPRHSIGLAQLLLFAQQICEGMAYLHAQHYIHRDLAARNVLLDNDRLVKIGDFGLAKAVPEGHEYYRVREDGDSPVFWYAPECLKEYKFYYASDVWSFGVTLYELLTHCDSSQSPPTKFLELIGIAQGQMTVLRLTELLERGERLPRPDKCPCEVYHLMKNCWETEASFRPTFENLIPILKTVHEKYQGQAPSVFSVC
# [19] = target: T4, Dual specificity protein kinase TTK (Homo sapiens) (UniProt P33981); details: at 1 µM;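 further: reported figures are mean TTK inhibition at 1 µM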
# T4 sequence (whole entry): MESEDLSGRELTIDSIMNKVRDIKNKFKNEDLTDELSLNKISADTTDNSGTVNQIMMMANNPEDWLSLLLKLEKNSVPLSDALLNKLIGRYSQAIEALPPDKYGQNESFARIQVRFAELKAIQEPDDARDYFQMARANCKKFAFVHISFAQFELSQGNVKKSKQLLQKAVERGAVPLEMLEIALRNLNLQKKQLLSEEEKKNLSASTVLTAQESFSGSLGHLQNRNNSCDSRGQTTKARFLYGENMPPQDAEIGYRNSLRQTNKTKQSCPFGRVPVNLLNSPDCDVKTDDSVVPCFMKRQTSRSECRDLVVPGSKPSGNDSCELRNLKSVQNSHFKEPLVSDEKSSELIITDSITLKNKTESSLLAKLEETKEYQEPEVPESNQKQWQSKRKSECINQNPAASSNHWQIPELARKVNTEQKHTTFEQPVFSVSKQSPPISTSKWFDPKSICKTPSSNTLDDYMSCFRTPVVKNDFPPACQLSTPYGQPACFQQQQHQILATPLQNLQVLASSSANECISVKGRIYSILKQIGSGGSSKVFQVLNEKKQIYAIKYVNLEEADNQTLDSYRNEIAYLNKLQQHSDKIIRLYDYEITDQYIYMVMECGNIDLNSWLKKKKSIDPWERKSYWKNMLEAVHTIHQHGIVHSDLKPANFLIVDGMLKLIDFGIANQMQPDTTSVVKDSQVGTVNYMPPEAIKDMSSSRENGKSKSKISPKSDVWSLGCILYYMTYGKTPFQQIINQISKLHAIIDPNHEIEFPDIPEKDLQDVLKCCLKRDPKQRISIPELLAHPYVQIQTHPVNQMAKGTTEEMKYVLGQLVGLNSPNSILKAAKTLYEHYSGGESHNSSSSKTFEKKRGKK
# [20] = target: T5, Aurora kinase A (Homo sapiens) (UniProt O14965); details: at 0.1 µM;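 further: each reported value is a mean percent inhibition of Aurora-A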
# T5 sequence (whole entry): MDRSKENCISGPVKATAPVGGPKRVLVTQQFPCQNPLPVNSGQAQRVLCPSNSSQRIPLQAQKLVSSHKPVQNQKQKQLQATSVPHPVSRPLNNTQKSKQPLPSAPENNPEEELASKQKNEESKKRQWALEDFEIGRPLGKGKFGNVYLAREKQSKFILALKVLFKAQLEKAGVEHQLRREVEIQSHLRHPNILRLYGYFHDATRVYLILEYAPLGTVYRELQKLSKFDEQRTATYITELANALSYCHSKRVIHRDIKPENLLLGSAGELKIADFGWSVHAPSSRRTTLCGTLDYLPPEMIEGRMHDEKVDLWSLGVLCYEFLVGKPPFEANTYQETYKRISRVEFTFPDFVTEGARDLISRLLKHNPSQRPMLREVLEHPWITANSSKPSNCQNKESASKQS
SMILES,inhibition [1],inhibition [2],inhibition [3],inhibition [4],inhibition [5],inhibition [6],inhibition [7],inhibition [8],inhibition [9],inhibition [10],inhibition [11],inhibition [12],inhibition [13],inhibition [14],inhibition [15],inhibition [16],inhibition [17],inhibition [18],inhibition [19],inhibition [20]
N#Cc1ccc2c(-c3ccnc(NC4CC4)n3)c(-c3ccc(F)cc3)nn2c1,-1.91%,-0.44%,3.17%,1.54%,3.72%,-0.18%,1.77%,0.77%,1.6%,-1.05%,-2.02%,0.12%,0.68%,-1.35%,-1.48%,0.94%,12.3%,0.53%,3.53%,0.84%
CCS(=O)(=O)c1ccc(OC)c(Nc2ncc(-c3cccc(C(C)=O)c3)o2)c1,-2.16%,6.22%,26.6%,2.09%,9.26%,15.3%,66.9%,1.65%,6.5%,4.29%,9.16%,4.28%,20.5%,4.38%,29.4%,13%,50.5%,-3.16%,8.55%,2.45%
COC(=O)Nc1nc2cc(Oc3ccc(NC(=O)Nc4ccccc4)cc3)ccc2[nH]1,0.09%,1.83%,1.84%,5.37%,9.24%,2.64%,4.12%,0.69%,1.18%,2.62%,0.28%,1.72%,3.06%,4.04%,7.05%,1.84%,1.98%,-2.96%,4.66%,2.47%
COc1ccc(-c2nn3ncccc3c2-c2ccnc(Nc3ccc(F)c(F)c3)n2)cc1,-2.02%,6.05%,7.67%,3.17%,7.31%,4.48%,9.68%,1.57%,4.87%,1.54%,3.36%,2.76%,8.32%,2.73%,4.85%,2.4%,5%,-2.09%,-0.7%,2.87%
Nc1nccc(-c2c(-c3ccc(F)cc3)ncn2C2CCNCC2)n1,-2.74% and 1.45%,-2.4% and 0.94%,-2.93% and 2.08%,-0.35% and 2.75%,1.51% and 1.25%,-6.18% and -1.13%,-2.86% and -0.41%,-1.87% and 0.84%,-2.1% and 1.2%,-1.68% and 4.53%,-2.46% and 2.61%,-1.2% and 0.85%,-0.92% and 0.76%,-2.82% and 1.09%,-1.78% and 1.96%,-1.02% and 1.02%,-0.81% and 3.65%,0.9% and -0.21%,-1.76% and -0.14%,-4.27% and 0.74%
CCn1c(-c2nonc2N)nc2cncc(C(=O)NCCNC)c21,-6.01%,2.57%,4.27%,5.54%,7.24%,-0.07%,8.48%,2.67%,2.15%,1.96%,3.09%,3.03%,5.31%,3.96%,3.4%,-1.02%,1.12%,-3.39%,10.5%,3.09%
NS(=O)(=O)c1ccc(N/N=C2\C(=O)Nc3ccc(C(=O)NCc4ccncc4)cc32)cc1,-2.54%,3.82%,7.13%,-0.94%,1.16%,3.58%,17.5%,0.57%,2.58%,4.11%,33.7%,13%,60%,19.2%,66.2%,2.66%,5.17%,-8.31%,69.2%,6.11%
